# Results reported in PubChem BioAssay (Tox21).
# Records with an inconclusive call do not appear. Where a call stands in place of a potency, no number is given. A structure can be active in one record and inactive in another. Active and inactive are the calls of the source. Calls come from the whole dose curve.
# Molecular target: Acetylcholinesterase (Homo sapiens) (UniProt P22303)
# Experiment: Acetylcholinesterase (AChE) small molecule antagonists: fluorescence cell-based qHTS assay (AID 1347398); note: nearly all actives have a fitted effect of over 50% in size; note: potency is the fitted concentration of half-maximal effect
# Conditions: SH-SY5Y cells; Potency: AChE activity; outcome: AChE activity; series mostly up to 115 µM
# Outline: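 Fluorimetric cell-based assay: intact SH-SY5Y cells, 30 min compound preincubation at 37 C, acetylthiocholine substrate with thiol probe Thiolite Green, 40 min RT development, fluorescence 490/520 nm.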
# Acetylcholinesterase (Homo sapiens), sequence (P22303 whole entry, looked up): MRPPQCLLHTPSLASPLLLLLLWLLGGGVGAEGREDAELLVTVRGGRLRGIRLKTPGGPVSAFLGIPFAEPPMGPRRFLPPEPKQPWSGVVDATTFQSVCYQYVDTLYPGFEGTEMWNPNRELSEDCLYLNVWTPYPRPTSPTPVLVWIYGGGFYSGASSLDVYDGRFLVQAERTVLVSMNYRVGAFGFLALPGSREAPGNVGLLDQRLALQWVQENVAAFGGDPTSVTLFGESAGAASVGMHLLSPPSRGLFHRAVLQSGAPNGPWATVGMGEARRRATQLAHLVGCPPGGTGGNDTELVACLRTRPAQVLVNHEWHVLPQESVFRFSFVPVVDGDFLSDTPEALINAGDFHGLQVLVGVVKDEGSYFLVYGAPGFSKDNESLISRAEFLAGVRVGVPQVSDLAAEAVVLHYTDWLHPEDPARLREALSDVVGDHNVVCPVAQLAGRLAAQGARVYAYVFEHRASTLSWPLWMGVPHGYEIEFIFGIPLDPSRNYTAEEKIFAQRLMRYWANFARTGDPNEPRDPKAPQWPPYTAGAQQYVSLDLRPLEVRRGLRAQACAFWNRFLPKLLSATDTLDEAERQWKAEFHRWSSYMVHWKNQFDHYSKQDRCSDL
Compound,Potency,outcome
CC(C)Oc1ccccc1O,inactive,
CCN(CC)S(=O)(=O)c1ccc(C(=O)O)cc1,inactive,
COC(=O)C1CCC(C(=O)OC)CC1 (stereo not given),inactive,
CN1Cc2cc(C(=O)N3CCC(C4CCNCC4)CC3)ccc2N[C@@H](CC(=O)O)C1=O,inactive,
COc1ccccc1OCC1CNC(=O)O1 (stereo not given),inactive,
CCCCCCCCCC(=O)OC,34.9 µM (active) and inactive,
CC1C(C)(C)C2=C(C(=O)CCC2)C1(C)C (stereo not given),inactive,
CCC(C)(O)CCC=C(C)C (stereo not given),inactive,
CC1=C(C/C=C(\C)CCC[C@H](C)CCC[C@H](C)CCCC(C)C)C(=O)c2ccccc2C1=O,inactive,
O=C(O)c1cc(O)c(O)c(O)c1,inactive,
Nc1ccc(C(=O)Nc2ccccc2N)cc1,inactive,
SCCc1cnccn1,inactive,
COc1ccc(S(=O)(=O)Nc2nnc(CC(C)C)s2)cc1,inactive,
Oc1ccccc1C=NCc1ccccc1,inactive,
O=C(COCCOCCOCC(=O)Nc1c(I)cc(I)c(C(=O)O)c1I)Nc1c(I)cc(I)c(C(=O)O)c1I,inactive,
CC[C@H](C)COC(=O)/C=C/c1ccc(N=Cc2ccc(OC)cc2)cc1,inactive,
O=c1n(CCO)c(=O)n(CCO)c(=O)n1CCO,inactive,
Cc1ccc2c(c1)C(=O)c1ccccc1C2=O,inactive,
Cc1oc(-c2ccccc2)nc1CCOc1ccc(C[C@H](Nc2ccccc2C(=O)c2ccccc2)C(=O)O)cc1,inactive,
CNC(=O)c1c(I)c(NC(=O)CCCCC(=O)Nc2c(I)c(C(=O)O)c(I)c(C(=O)NC)c2I)c(I)c(C(=O)O)c1I,inactive,

Compound,Potency,outcome
O=C(O)C(Cc1cc(I)c(O)c(I)c1)c1ccccc1 (stereo not given),inactive,
C=C1C2CCC(C2)C1(C)C (stereo not given),inactive,
CC(C)(C)c1cc(/C=C2\SC(=N)NC2=O)cc(C(C)(C)C)c1O,,inactive
CC(C)(C)C(=O)OCOC(=O)[C@@H]1N2C(=O)[C@@H](NC(=O)[C@H](N)c3ccccc3)[C@H]2SC1(C)C,inactive,
COc1ccc([N+](=O)[O-])cc1N,inactive,
COc1cc(NS(=O)(=O)c2ccc(N)cc2)ncn1,inactive,
Cc1c(-c2cccnc2)c2ccccc2n1CCCCC(=O)O,inactive,
NC(=O)COCCN1CCN(C(c2ccccc2)c2ccc(Cl)cc2)CC1 (stereo not given),inactive,
CC[C@H](C)[C@@H](C(=O)O)n1sc2ccccc2c1=O,inactive,
CCCCCCCC(=O)OCC,inactive,
O=C1[C@@H]2[C@H]3CC[C@H](C3)[C@@H]2C(=O)N1CCCCN1CCN(c2ncccn2)CC1,inactive,
O=C1NC(=O)[C@@]2(CCOc3ccc(F)cc32)N1,inactive,
CCCCCCCCCCCCOCCO,inactive,
CC1(C)[C@@H](O[C@H]2O[C@H](C(=O)O)[C@@H](O)[C@H](O)[C@H]2O[C@@H]2O[C@H](C(=O)O)[C@@H](O)[C@H](O)[C@H]2O)CC[C@]2(C)[C@H]3C(=O)C=C4[C@@H]5C[C@@](C)(C(=O)O)CC[C@]5(C)CC[C@@]4(C)[C@]3(C)CC[C@@H]12,inactive,
O=C1c2c(O)cccc2Cc2cccc(O)c21,inactive,
CC12CCC(CC1)C(C)(C)O2,inactive,
O=c1cc[nH]c(=S)[nH]1,inactive,
Cc1ncc(COP(=O)(O)O)c(C=O)c1O,inactive,
Cc1cc(O)c(C(C)(C)C)cc1Sc1cc(C(C)(C)C)c(O)cc1C,inactive,
NC(=O)c1cn(Cc2c(F)cccc2F)nn1,inactive,

# Molecular target: Acetylcholinesterase (Homo sapiens) (UniProt P22303)
# Experiment: Acetylcholinesterase (AChE) small molecule antagonists: enzyme-based qHTS assay with human liver microsomes (AID 1347399); note: nearly all actives have a fitted effect of over 60% in size
# Conditions: Potency: qHTS inhibition; outcome: qHTS inhibition; series mostly up to 115 µM
# Outline: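 Recombinant human AChE (50 mU/mL in the enzyme mix) and human liver microsomes (0.25 mg/mL final) were preincubated with compound and NADPH (0.25 mg/mL final) for 30 min at 37 C. Acetylthiocholine/DTNB was then added; thiocholine was read colorimetrically after 10 min at room temperature.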
Compound,Potency,outcome
CC(C)Oc1ccccc1O,inactive,
CCN(CC)S(=O)(=O)c1ccc(C(=O)O)cc1,inactive,
COC(=O)C1CCC(C(=O)OC)CC1 (stereo not given),inactive,
CN1Cc2cc(C(=O)N3CCC(C4CCNCC4)CC3)ccc2N[C@@H](CC(=O)O)C1=O,inactive,
COc1ccccc1OCC1CNC(=O)O1 (stereo not given),inactive,
CCCCCCCCCC(=O)OC,inactive,
CC1C(C)(C)C2=C(C(=O)CCC2)C1(C)C (stereo not given),inactive,
CCC(C)(O)CCC=C(C)C (stereo not given),inactive,
CC1=C(C/C=C(\C)CCC[C@H](C)CCC[C@H](C)CCCC(C)C)C(=O)c2ccccc2C1=O,inactive,
O=C(O)c1cc(O)c(O)c(O)c1,inactive,
Nc1ccc(C(=O)Nc2ccccc2N)cc1,inactive,
SCCc1cnccn1,inactive,
COc1ccc(S(=O)(=O)Nc2nnc(CC(C)C)s2)cc1,inactive,
Oc1ccccc1C=NCc1ccccc1,inactive,
O=C(COCCOCCOCC(=O)Nc1c(I)cc(I)c(C(=O)O)c1I)Nc1c(I)cc(I)c(C(=O)O)c1I,inactive,
CC[C@H](C)COC(=O)/C=C/c1ccc(N=Cc2ccc(OC)cc2)cc1,inactive,
O=c1n(CCO)c(=O)n(CCO)c(=O)n1CCO,inactive,
Cc1ccc2c(c1)C(=O)c1ccccc1C2=O,inactive,
Cc1oc(-c2ccccc2)nc1CCOc1ccc(C[C@H](Nc2ccccc2C(=O)c2ccccc2)C(=O)O)cc1,inactive,
CNC(=O)c1c(I)c(NC(=O)CCCCC(=O)Nc2c(I)c(C(=O)O)c(I)c(C(=O)NC)c2I)c(I)c(C(=O)O)c1I,inactive,

Compound,Potency,outcome
O=C(O)C(Cc1cc(I)c(O)c(I)c1)c1ccccc1 (stereo not given),inactive,
C=C1C2CCC(C2)C1(C)C (stereo not given),inactive,
CC(C)(C)c1cc(/C=C2\SC(=N)NC2=O)cc(C(C)(C)C)c1O,,inactive
CC(C)(C)C(=O)OCOC(=O)[C@@H]1N2C(=O)[C@@H](NC(=O)[C@H](N)c3ccccc3)[C@H]2SC1(C)C,inactive,
COc1ccc([N+](=O)[O-])cc1N,inactive,
COc1cc(NS(=O)(=O)c2ccc(N)cc2)ncn1,inactive,
Cc1c(-c2cccnc2)c2ccccc2n1CCCCC(=O)O,inactive,
NC(=O)COCCN1CCN(C(c2ccccc2)c2ccc(Cl)cc2)CC1 (stereo not given),inactive,
CC[C@H](C)[C@@H](C(=O)O)n1sc2ccccc2c1=O,inactive,
CCCCCCCC(=O)OCC,inactive,
O=C1[C@@H]2[C@H]3CC[C@H](C3)[C@@H]2C(=O)N1CCCCN1CCN(c2ncccn2)CC1,inactive,
O=C1NC(=O)[C@@]2(CCOc3ccc(F)cc32)N1,inactive,
CCCCCCCCCCCCOCCO,inactive,
CC1(C)[C@@H](O[C@H]2O[C@H](C(=O)O)[C@@H](O)[C@H](O)[C@H]2O[C@@H]2O[C@H](C(=O)O)[C@@H](O)[C@H](O)[C@H]2O)CC[C@]2(C)[C@H]3C(=O)C=C4[C@@H]5C[C@@](C)(C(=O)O)CC[C@]5(C)CC[C@@]4(C)[C@]3(C)CC[C@@H]12,inactive,
O=C1c2c(O)cccc2Cc2cccc(O)c21,inactive,
CC12CCC(CC1)C(C)(C)O2,inactive,
O=c1cc[nH]c(=S)[nH]1,inactive,
Cc1ncc(COP(=O)(O)O)c(C=O)c1O,inactive,
Cc1cc(O)c(C(C)(C)C)cc1Sc1cc(C(C)(C)C)c(O)cc1C,inactive,
NC(=O)c1cn(Cc2c(F)cccc2F)nn1,inactive,
